This is a sample that favours compounds with a hit; in the whole collection about 2.3% have one here.
Gli-Sufu block: Gli-Sufu pathway antagonists, primary screen, luciferase luminescence, Sufu-KO-LIGHT cells, uHTS; 340,000 tested, 0.74% active; inhibition, % at 5 µM; Sufu-KO-LIGHT fibroblasts, Gli luciferase reporter luminescence; AID 588413, 2011;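 active means inhibition above about 55%, limit read from the data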;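 further: 0% = DMSO-treated cells and 100% = wells with medium but no cells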
LMP1 NFkB inh: EBV LMP1-driven NF-kappaB luciferase reporter inhibitors, primary screen, cell-based, luminescence, single point; LMP1-induced NF-kappaB luciferase reporter cells; inhibition, % at 12.5 µM; 350,000 tested, 0.69% active; in the data active means inhibition above about 41%; inconclusive means no clear call, values can overlap the other calls;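 further: 0% = neutral control wells and 100% = reference inhibitor control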
697 NFkB inh: inhibitors of PMA/ionomycin-induced NF-kB reporter, 697 cells, primary screen, B-cell NF-kB inhibitor project, cell-based, luminescence, uHTS | 697 B-cell NF-kB luciferase reporter, 16 h | inhibition, % at 4 µM | 330,000 tested, 0.33% active; in the data active means inhibition above about 35%
TRPM1 prom inh: inhibitors of MITF-dependent TRPM1 promoter reporter, primary screen, cell-based, SK-MEL-5, single point, luciferase; SK-MEL-5 TRPM1 promoter luciferase, 24 h; inhibition, % at 12.5 µM; 330,000 tested, 0.83% active;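 active means mean inhibition across replicates of 60% or more, whatever share of single replicates reaches that level; inconclusive means some that reach 60%, reason not given; inactive means mean inhibition across replicates below 60%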
Jurkat NFkB inh: inhibitors of induced NF-kB luciferase reporter, primary screen, TCR NF-kB activation inhibitor project, cell-based, luminescence, uHTS | Jurkat, PMA/ionomycin-induced NF-kB luciferase reporter | inhibition, % at 4 µM | 330,000 tested, 0.53% active | AID 435003, 2010; in the data active means inhibition above about 50%
Shn3 inh set2: reduction of Shn3 3'UTR firefly luciferase signal, primary screen, Schnurri-3 inhibitor project, cell-based, Clone20 osteoblasts, set 2. Clone20 osteoblast Shn3 3'UTR firefly luciferase, 24 h. inhibition, % at 12.5 µM. 360,000 tested, 0.52% active. AID 588674, 2011;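 active means mean inhibition of at least 75% with every replicate also reaching 75%; inconclusive means mean inhibition at least 75% but some replicate below; inactive means mean inhibition below 75%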;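 further: 0% = median of neutral control wells and 100% = pilot-screen positive control compound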
697 NFkB conf: PMA/ionomycin-induced NF-kB reporter inhibitors, 697 retest, confirmation, B-cell NF-kB inhibitor project, cell-based, luminescence, single concentration | shares compounds with 697 NFkB inh | 697 B-cell NF-kB luciferase, 16 h | inhibition, % at 4 µM | 2,000 tested, 35% active; in the data active means inhibition mostly above about 28%, no sharp cut-off; inactive means mostly below about 22%
* marks the source's active call; other numbers are inactive results.

CCCNC(=O)CS(=O)(=O)c1ccccc1 was read as Gli-Sufu block -4.4, LMP1 NFkB inh 1.5, 697 NFkB inh 16.6, TRPM1 prom inh -22.9, Jurkat NFkB inh 19.8 and Shn3 inh set2 4.7.
For COCCn1c(C)cc(C(=O)COC(=O)c2n[nH]c3ccccc23)c1C the results were Gli-Sufu block -10.1, LMP1 NFkB inh 55.4*, 697 NFkB inh -393.3, TRPM1 prom inh -2.3, Jurkat NFkB inh -54.8, Shn3 inh set2 26.7 and 697 NFkB conf -116.9.
For O=C(O)c1ccccc1-c1ccccc1C(=O)Nc1nc2ccccc2s1 the results were Gli-Sufu block -2.3, LMP1 NFkB inh 3.5, 697 NFkB inh 8.7, TRPM1 prom inh -0.3, Jurkat NFkB inh -7.4 and Shn3 inh set2 -14.7.
COc1cc(Br)c(C(=O)c2nccc3cc(OC)c(OC)cc23)cc1OC was read as Gli-Sufu block 1.8, LMP1 NFkB inh -4.4, 697 NFkB inh 38.9*, TRPM1 prom inh 13.9, Jurkat NFkB inh 14.9, Shn3 inh set2 8.2 and 697 NFkB conf 30.1*.
`COc1ccc(CN(C)CCc2ccccn2)c(OC)c1OC` gave Gli-Sufu block 6.5, LMP1 NFkB inh -35.9, 697 NFkB inh 4.5, TRPM1 prom inh -1.5, Jurkat NFkB inh 10.8 and Shn3 inh set2 -31.7.
COc1ccc(C(=O)Nc2ccc3ncccc3c2)cc1 was read as Gli-Sufu block -56.3, LMP1 NFkB inh 1.6, 697 NFkB inh -290.4, TRPM1 prom inh 16.5, Jurkat NFkB inh -103.0, Shn3 inh set2 6.9 and 697 NFkB conf -333.0.
COc1ccccc1-c1noc(CCCC(=O)NC2CCCC2)n1 was read as Gli-Sufu block 23.9, LMP1 NFkB inh -5.4, 697 NFkB inh 5.8, TRPM1 prom inh 14.0, Jurkat NFkB inh 10.6 and Shn3 inh set2 -0.2.
Screening COc1ccc(/C=C/C(=O)NC2CCCCCC2)cc1S(=O)(=O)N1CCOCC1 returned Gli-Sufu block -3.4, LMP1 NFkB inh 2.8, 697 NFkB inh -31.7, TRPM1 prom inh -4.3, Jurkat NFkB inh -28.6 and Shn3 inh set2 -5.4.
`COCCNc1nnc(SC(C)C(=O)Nc2ccc(-c3nc4ccc(C)cc4s3)cc2)s1` (stereo not drawn) gave Gli-Sufu block -63.3, LMP1 NFkB inh -11.5, 697 NFkB inh -294.2, TRPM1 prom inh -65.2, Jurkat NFkB inh -124.7, Shn3 inh set2 -31.1 and 697 NFkB conf -281.9.
Cc1sc2ncnc(N3CCC(C(=O)Oc4cccc(Cl)c4Cl)CC3)c2c1C was read as LMP1 NFkB inh 6.2, 697 NFkB inh 20.9, TRPM1 prom inh 0.5, Jurkat NFkB inh 0.3 and Shn3 inh set2 1.6.
`Cc1ccc(C(=O)Nc2ncc3c(Cl)cccc3n2)cc1` gave Gli-Sufu block -87.8, LMP1 NFkB inh 51.2*, 697 NFkB inh -255.9, TRPM1 prom inh 6.9, Jurkat NFkB inh -77.1, Shn3 inh set2 -1.1 and 697 NFkB conf -262.8.
`CCCc1nc2c(s1)CCc1onc(-c3ccc(Br)cc3)c1-2` gave Gli-Sufu block -9.8, LMP1 NFkB inh 0.8, 697 NFkB inh 17.2, TRPM1 prom inh -1.5, Jurkat NFkB inh -2.3 and Shn3 inh set2 -9.2.
`O=C(c1cccc(Cl)c1)N1CCC(N2CCC(C(=O)N3CCOCC3)CC2)CC1` gave Gli-Sufu block -2.6, LMP1 NFkB inh 0.9, 697 NFkB inh 9.5, TRPM1 prom inh -2.0, Jurkat NFkB inh -3.9 and Shn3 inh set2 11.3.
CCNC(=O)CC1C(=O)N(C)C(=S)N1NC(=O)c1ccc(Cl)cc1 (stereo not drawn) was read as Gli-Sufu block -4.0, LMP1 NFkB inh -5.2, 697 NFkB inh 26.6, TRPM1 prom inh -2.0, Jurkat NFkB inh -9.5 and Shn3 inh set2 -16.4.
Screening O=C(COC(=O)/C=C/c1ccc(F)cc1)Nc1ccc2[nH]c(=O)[nH]c2c1 returned Gli-Sufu block -15.8, LMP1 NFkB inh -2.7, 697 NFkB inh -8.0, TRPM1 prom inh -6.9, Jurkat NFkB inh 2.8 and Shn3 inh set2 -4.2.
Screening CC1(C(=O)O)C=CCN1C(=O)c1ccccc1 (stereo not drawn) returned Gli-Sufu block -2.4, LMP1 NFkB inh -4.1, 697 NFkB inh 21.4, TRPM1 prom inh -6.9, Jurkat NFkB inh 11.4 and Shn3 inh set2 -6.3.
`CCn1c(=O)c2cc(C(=O)N3CCCC3)sc2c2ccccc21` gave 697 NFkB inh 53.3*, Jurkat NFkB inh -7.6 and 697 NFkB conf 31.7*.
CC(C)CNC(=O)c1cccc(NC(=O)CSc2ccc(Cl)cc2)c1 was read as Gli-Sufu block -5.6, LMP1 NFkB inh 8.0, 697 NFkB inh -8.7, TRPM1 prom inh 1.3, Jurkat NFkB inh 23.6 and Shn3 inh set2 11.0.
Screening COc1ccc(C(=O)NN(C)c2nc(-c3ccccc3)nnc2C(F)(F)F)cc1 returned Gli-Sufu block -16.5, LMP1 NFkB inh 0.2, 697 NFkB inh -6.1, TRPM1 prom inh 1.4, Jurkat NFkB inh 3.6 and Shn3 inh set2 17.9.
`Nc1c(N2CCOCC2)cc(Cl)c2nonc12` gave Gli-Sufu block -3.1, LMP1 NFkB inh -0.9, 697 NFkB inh 2.9, TRPM1 prom inh -9.3, Jurkat NFkB inh -1.1 and Shn3 inh set2 -13.2.
`Nc1nnc(SCCCOc2ccc(F)cc2)s1` gave Gli-Sufu block -12.2, LMP1 NFkB inh -10.9, 697 NFkB inh -8.4, TRPM1 prom inh -17.1, Jurkat NFkB inh -9.6 and Shn3 inh set2 -5.1.
For CCCc1cc(C(=O)N2CCN(c3ccc(C(F)(F)F)cn3)CC2)sc1C the results were Gli-Sufu block 40.3, LMP1 NFkB inh 23.7, 697 NFkB inh 11.1, TRPM1 prom inh 0.6, Jurkat NFkB inh -1.6 and Shn3 inh set2 -9.1.
`CSC1=NCCN1C(=O)c1ccc2ccccc2c1` gave Gli-Sufu block 2.4, LMP1 NFkB inh -4.1, 697 NFkB inh -15.5, TRPM1 prom inh -10.1, Jurkat NFkB inh -3.0 and Shn3 inh set2 3.2.
Screening CCNC(=S)N/N=C/c1ccc(OCCOc2ccccc2C)cc1 returned Gli-Sufu block -8.1, LMP1 NFkB inh -8.3, 697 NFkB inh 32.7, TRPM1 prom inh -2.8, Jurkat NFkB inh 2.6 and Shn3 inh set2 4.5.
For Cc1ccc(CSCCNC(=O)c2ccc(NS(C)(=O)=O)cc2)cc1 the results were Gli-Sufu block -3.5, LMP1 NFkB inh 9.9, 697 NFkB inh 35.9*, TRPM1 prom inh -2.5, Jurkat NFkB inh -12.1, Shn3 inh set2 1.4 and 697 NFkB conf -3.8.

High-throughput results deposited in PubChem by several laboratories.
